Screening data from PubChem.
HIV RNase H inh-1 = blocks HIV-1 RNase H cleavage of RNA/DNA duplex | P04585 | RT-RNase H RNA/DNA duplex cleavage, fluorescence | inhibition, % at 10 µM | 65,000 compounds, 1.9% hits; in the data active = inhibition above about 50%
RmlC RmlD mix = inhibitors of RmlC and RmlD coupled enzymes | RmlC/RmlD coupled enzyme inhibition, 384-well mixture HTS | inhibition, % at 5.5 µM | 110,000 compounds, 0.39% hits; in the data active = inhibition above about 30%, passing the limit was not always enough; inconclusive = no clear call, values can overlap the other calls
HIV RNase H inh-2 = confirmation of HIV-1 reverse transcriptase RNase H inhibitors. shares compounds with HIV RNase H inh-1. Recombinant RT RNase H, fluorescent RNA/DNA duplex cleavage. inhibition, % at 10 µM. 1,000 compounds, 39% hits. AID 651; in the data active = inhibition above about 48%; inconclusive = no clear call, values can overlap the other calls
* hit, by the source's call; u = inconclusive; x = not tested or not shown. The sample as a whole holds a higher share of hits than the screen did.

SMILES	HIV RNase H inh-1	RmlC RmlD mix	HIV RNase H inh-2
COc1ccc(CCNC(=O)CSc2nnc(-c3ccc(F)cc3)o2)cc1OC	2.7	6.6	x
Cc1ccc(C(=O)NNC(=O)C2CCN(c3nccc(C)n3)CC2)cc1	x	7.7	x
CCN(Cc1nc2ccccc2c(=O)[nH]1)Cc1cc(=O)oc2cc(OC)ccc12	x	11.3	x
O=C(CCn1c(=S)[nH]c2ccccc2c1=O)N1CCN(c2ccccn2)CC1	-11.9	x	x
O=C1NCCCC2c3cc(O)c4ccccc4c3OC12N1CCCCC1 (stereo not given)	51.6*	7.7	14.8
C=CCn1c(Cc2c[nH]c3ccccc23)n[nH]c1=S	53.6*	-12.3	20.1
CCOC(=O)N1CCC(NC(=O)c2cnc3n(c2=O)CCS3)CC1	5.1	7.3	x
Cc1cc(NS(=O)(=O)c2ccccc2)cc(Cl)c1O	77.6*	-6.2	8.7
C=CC[C@]12C[C@@H](OC)C(=O)C=C1O[C@@H](c1ccc(OC)c(OC)c1)[C@H]2C	x	-10.6	x
CC(C)C(=O)N1CCC(CN=Cc2c(O)n(C3CCCCC3)c(=O)n(C3CCCCC3)c2=O)CC1	-1.5	-23.4	x
CCN(C(=O)CSc1nc2cc(C(=O)OC)ccc2c(=O)n1Cc1ccco1)c1cccc(C)c1	2.0	2.1	x
COC(=O)CSc1nc2cc(C)ccc2cc1C#N	1.8	5.6	x
CCOC(=O)c1cc2c(=O)n3ccccc3nc2n(CCCOC)c1=NC(=O)C(C)(C)C	-0.5	21.6	x
O=C(CSc1nc2ccccc2s1)c1cc2ccccc2o1	x	1.2	x
CCCC(=O)Nc1ccc(-c2nc3cc(C)ccc3o2)cc1	18.5	-22.4	x
COCCN1Cc2cccc(C(=O)Nc3ccc(C)c(C)c3)c2C1=O	-6.5	-10.4	x
CN1CCN(C2=C(Cl)C(=O)N(c3cccc(Cl)c3)C2=O)CC1	70.2*	1.4	16.5
CCNc1nc(N)nc(Oc2ccc(OCCOc3ccc(Cl)cc3Cl)nn2)n1	-21.5	70.0	x
CCc1c(C)c2cc(Cl)c(O)c(CN3CCCCC3)c2oc1=O	-6.9	114.1	x
COC(=O)c1cccc(N2C(=O)C(Cl)=C(N3CCOCC3)C2=O)c1	83.3*	5.5	62.3*
Cc1ccc(S(=O)(=O)c2nc(N3CCOCC3)sc2Cl)cc1	-4.3	24.4	x
C=CCn1c(N)c(C(=O)NCCC2=CCCCC2)sc1=S	81.2*	5.5	87.0*
CN1CCc2c(sc3c2C(=O)NC(c2ccco2)N3)C1 (stereo not given)	0.2	6.6	x
N#Cc1cc2c(nc1SCC(=O)Nc1sc3c(c1C#N)CCC3)CCCCC2	66.2*	-8.9	22.6
CC(C)c1cn(C2OC(COC(=O)c3ccccc3)C(OC(=O)c3ccccc3)C2OC(=O)c2ccccc2)c(=O)[nH]c1=O (stereo not given)	x	8.5	x
SMILES	HIV RNase H inh-1	RmlC RmlD mix	HIV RNase H inh-2
COC(=O)c1c(NC(=O)c2ccc(Br)o2)sc(C)c1C	74.3*	-32.3	0.9
CC1=C(SCCC#N)S/C(=C2\SC(C)=C(SCCC#N)S2)S1	71.5*	5.3	65.4*
COc1ccc(OC)c(C2CC(=O)N3CN(c4cccc(Cl)c4C)CSC3=C2C#N)c1 (stereo not given)	20.6	6.3	x
Cc1ccccc1Nc1nnc(SCC(=O)NC(=O)NCc2ccco2)s1	66.6*	x	20.2
CCn1c(C)nc2cc(C(=O)NNS(=O)(=O)c3c(C)c(C)cc(C)c3C)ccc21	x	-11.4	x
CCN1CCN(C(=O)c2ccc3c(=O)n(CCC4=CCCCC4)c(=O)[nH]c3c2)CC1	-25.6	-3.2	x
COc1ccc(-c2cn3cccnc3n2)cc1NC(=O)c1ccc(Br)o1	-26.7	22.0	x
COC(=O)c1sc(N2C(=O)c3oc4ccccc4c(=O)c3C2c2cccs2)nc1C (stereo not given)	92.5*	-6.8	56.6*
COc1ccccc1-c1c(C#N)c(SCC(=O)N2CCCC2)nc(C)c1C(N)=O	65.1*	4.3	-1.7
COc1ccc2ccccc2c1C1CC(=O)N2CN(C)CSC2=C1C#N (stereo not given)	68.1*	6.8	10.8
COc1ccccc1NC(=O)C1CC(=O)OC1c1ccccc1 (stereo not given)	-15.2	14.4	x
Oc1ccccc1C(=S)N1CCCCCC1	37.7	4.3	x
COCCCn1c(=N)c(C(=O)NCC2CCCO2)cc2c(=O)n3cccc(C)c3nc21 (stereo not given)	-19.8	x	x
O=c1[nH]c2ccccc2n1CCCSc1cnc2ccccc2n1	-33.3	17.8	x
CCOC(=O)c1cnc(SCC(=O)Nc2sc(C)c(C)c2C#N)nc1N	62.9*	3.2	16.1
COc1cc2c(cc1OC)C1Cc3ccc(OC)c(OC)c3C[N+]1([O-])CC2 (stereo not given)	x	0.1	x
CC1CCCC(C)N1C(=O)Cn1cc(/C=C2/C(=O)Nc3ccccc32)c2ccccc21 (stereo not given)	x	-1.9	x
CCn1c(N)c(C(N)=O)sc1=S	70.3*	4.9	-2.2
COCCNC(=O)c1c(N)n(CCC(C)C)c2nc3ccccc3nc12	x	-152.6	x
CCN(C(=O)CSc1nc2ccccc2n1CCc1ccccc1)C1CCS(=O)(=O)C1 (stereo not given)	x	-8.7	x
Cc1nc(SCC(=O)CC(=O)OC(C)C)c(C#N)c(C)c1C	-34.6	3.5	x
O=c1[nH]nc(Cc2ccc3ccccc3n2)c2ccccc12	x	4.3	x
CCCCNC(=O)c1cc2c(=O)n3cccc(C)c3nc2n(Cc2ccccc2)c1=N	0.2	6.1	x
O=C(C1=C[C@H](C2CCCCC2)C[C@H](OCCCCO)O1)N1CCN(Cc2ccccc2)CC1	x	-10.6	x
COc1cccc(C2CC(=O)N3CN(c4ccccc4F)CSC3=C2C#N)c1 (stereo not given)	75.9*	-10.7	12.4
SMILES	HIV RNase H inh-1	RmlC RmlD mix	HIV RNase H inh-2
COc1ccc(N2C(=O)C(Cl)=C(N3CCCC3)C2=O)cc1	52.3*	-7.8	-3.9
O=C(Nc1cc2c(cc1Br)OCCO2)c1ccco1	x	10.2	x
CCOC(=O)c1c2c(c(=S)n(-c3ccccc3)c1N)CCC2	9.5	19.2	x
Cc1cccc2nc(Cn3c(=O)n(CCC(=O)NCc4ccco4)c(=O)c4ccccc43)cc(=O)n12	-14.5	x	x
CCCCn1c(SCC(=O)OCC)nc2c1c(=O)[nH]c(=O)n2C	67.8*	8.0	64.2*
CCOC(=O)c1sc(NC(=O)CSc2nc3c(cc2C#N)CCC3)c(C#N)c1C	42.8	x	x
COc1cccc(CN(C)C(=O)c2ccc3nccnc3c2)c1	x	-5.5	x
CN(C)c1ccc2c(c1)N=C(c1ccco1)OP2(=S)N1CCOCC1 (stereo not given)	88.8*	6.8	67.5*
CCOC(=O)c1cc(-c2nnc(SCC(=O)Nc3ccc(F)cc3)o2)c(C)nc1C	70.1*	-6.8	2.5
CC(C)CN(CC(C)C)C(=O)C12CCC(C)(C(=O)C1)C2(C)C (stereo not given)	2.6	10.5	x
CCCCNC(=O)c1ccc2nc(-c3ccco3)c(-c3ccco3)nc2c1	91.5*	-1.5	2.1
Nn1c(SCC(=O)Nc2ccc3c(c2)OCO3)nnc1-c1ccncc1	11.4	x	x
Cc1ccc2c(SCC(=O)NCc3ccco3)nc(-c3ccc(F)cc3)nc2c1	75.1*	8.3	54.8*
CNC(=O)CC1C(=O)N(C)C(=S)N1NC(=O)c1ccc(Cl)cc1 (stereo not given)	x	47.5	x
COc1ccc(S(=O)(=O)NCCSCc2ccco2)cc1Cl	-76.2	2.2	x
N[C@@H](Cc1ccc(O)cc1)c1nnc([C@H](CO)NC(=O)C2CCNCC2)o1	x	-13.9	x
O=C(O)c1ccccc1S(=O)(=O)Cc1ccccc1	70.8*	-12.1	14.6
COC(=O)c1cccc(Oc2nc(N3CCOCC3)nc(N3CCOCC3)n2)c1	-15.4	x	x
CN1CCN(C(c2cccc(C(F)(F)F)c2)c2nnnn2Cc2ccccc2)CC1 (stereo not given)	-0.8	8.5	x
COc1cc(O)c(C(C)=O)c(CC(=O)O)c1	x	4.8	x
